# Screening data from PubChem BioAssay.
# TDP-43 rescue – qHTS of TDP-43 Inhibitors: NCGC Sytravon Library Screen; Potency, µM (titrated, usually from 46.1 µM), hits mostly activators; AID 1347073, 2019; yeast TDP-43 toxicity rescue, BacTiter-Glo growth, 24 h; 0.45% of 45,000 active; active means well fitted activation curve with a large enough effect; further: 0% is about no effect; nearly all actives have a fitted effect of over 55% in size
#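 TDP-43-expressing yeast, pregrown in raffinose, seeded at OD600 0.02 in galactose medium with compound for 24 hr at 30 deg C. Growth read by BacTiter-Glo luminescence, so rescue of toxicity appears as activation.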
# The depositor's hits bear a star; i = inactive. Many of the other results were omitted from the sample, so hits are more common in it than they were. Potency means the concentration at half of the fitted maximal effect.
SMILES,TDP-43 rescue
COc1ccc(Cl)cc1NC(=S)Nc1ccc(Cl)cn1,i
N/C(=N\OC(=O)COc1ccc(Cl)cc1Cl)c1cccnc1,i
O=C(NNC(=S)NC(=O)c1cccc([N+](=O)[O-])c1)c1ccc(Br)cc1,i
Cc1ccc(C)n1-c1nnc(N2CCCC(C(=O)NCc3cccc(Cl)c3)C2)s1 (centres undefined),i
Cc1ccccc1NC(=O)N1CCc2cc(S(=O)(=O)N3CCC(C)CC3)ccc21,i
COc1ccc(CC(=O)Nc2nc(-c3ccc(OC)c(OC)c3)cs2)cc1OC,i
Clc1nc2ccccc2nc1-c1ccccc1,i
COc1cccc(N2CCN(C(=O)c3ccc(CS(=O)c4ccc(C)cc4)o3)CC2)c1 (centres undefined),i
O=C(NCCc1ccccc1)c1ccc(-c2cccnc2)c2ccoc12,i
COc1cc(NC(=O)Cn2c(=O)n(CC(=O)NCCc3ccc(OC)c(OC)c3)c(=O)c3sccc32)cc(OC)c1,i
COC(=O)c1c(NC(=O)CSc2ncnc3ccccc23)sc(C)c1C,i
Cc1c(C(=S)Nc2ccccc2)cnn1-c1ccc([N+](=O)[O-])cc1,i
CCc1cccc(C)c1NC(=O)C1=C(C)C(=O)OC12CCC(C)CC2 (centres undefined),i
COc1ccccc1-c1cn(C(C)(C)C)nc1C,11µM*
COc1ccccc1-c1nc2cc3ccccc3cc2nc1-c1ccccc1OC,i
Cc1cc(NC(=O)CSc2nc3ccccc3cc2C#N)no1,i
CC(C1CC2CCC1C2)n1c(-c2cccs2)n[nH]c1=S (centres undefined),14µM*
N/C(=N\OC(=O)c1cccc(Cl)c1)c1cccnc1,11µM*
CC(C)Oc1ccc(Br)cc1C(=O)N/N=C/c1c[nH]c2ccccc12,i
CCOC(=O)C1CCN(C(=O)CNC(=O)c2nn(-c3ccc(OC)c(OC)c3)c(=O)c3ccccc23)CC1,i
CCCN(CC(=O)Nc1ccccc1Br)CC(=O)Nc1ccc(F)c(F)c1F,11µM*
COc1ccc(N2CCOCC2)c(NC(=O)c2ccc(Br)o2)c1,16µM*
CCN(CC)S(=O)(=O)c1ccc2c(c1)N(CC(=O)Nc1c(C)cccc1C)C(=O)C1CCCN21 (centres undefined),i
CNc1cncc(-c2ccccc2CO)n1,i
CCOc1ccc(NC(=S)NCc2nc3ccccc3[nH]2)cc1,i
SMILES,TDP-43 rescue
CCCN(CCC)C(=O)Cn1c(=O)n(CCCCCC(=O)NCc2ccc3c(c2)OCO3)c(=O)c2sccc21,i
CCc1ccc(NC(=O)CCS(=O)(=O)c2ccc3c(c2)n(C)c(=O)c(=O)n3C)cc1,i
Cc1ccc(Cl)cc1NC(=O)Cn1c(=O)oc2cc(S(=O)(=O)N3CCCC3)ccc21,i
Cc1ccc(NC(=O)CCCN2C(=O)COc3ccc(C)cc32)c(Cl)c1,i
CNc1cncc(-c2ccccc2NC(C)=O)n1,i
Cc1cc(C)c(C#N)c(SCC(O)COc2ccc(Br)cc2)n1 (centres undefined),13µM*
Cc1cccc(C)c1NC(=O)Cn1nnc(S(=O)(=O)c2ccccc2)c1N,i
CCc1ccc(OCCCSc2nc(-c3ccc(C(C)(C)C)cc3)nc3cc(=O)[nH]n23)cc1,i
O=C(N/N=C\c1cccc([N+](=O)[O-])c1O)C1COc2ccccc2O1 (centres undefined),10µM*
O=C(COC(=O)CCc1ccccc1)NCc1ccc2c(c1)OCO2,i
CCCSc1ncc(Cl)c(C(=O)Nc2c(C(=O)c3ccc(C)cc3)oc3ccccc23)n1,i
COc1ccc(N2CCN(c3oc(/C=C/c4ccccc4OC)nc3C#N)CC2)cc1,i
CC(C)CNC(=O)c1c(F)c(F)c(F)c(F)c1F,i
CN(Cc1ccccc1)c1ccc(C(=O)O)cc1[N+](=O)[O-],16µM*
CCS(=O)(=O)c1ncc(Cl)c(C(=O)N2CCN(c3ccc(OC)cc3)CC2)n1,i
CC1(c2ccc(Cl)cc2)CC(C)(C)N(C(=O)c2cccc(F)c2)c2ccccc21 (centres undefined),i
CCN(Cc1ccccc1)C(=O)Cn1c(=O)oc2cc(S(=O)(=O)N3CCCCCC3)ccc21,i
O=C(N/N=C/c1ccc(O)c(O)c1)NC12CC3CC(CC(C3)C1)C2,i
Cc1c(-c2nc(-c3ccc4c(c3)OCO4)no2)nnn1-c1cccc(C(F)(F)F)c1,i
O=C(Cc1ccccc1)NNC(=S)NC(=O)c1cccnc1,i
COc1ccccc1Nc1ccc(C(=O)O)cc1[N+](=O)[O-],i
CCC(C(=O)NCCCN(CC)CC)n1ncn2c(cc3occc32)c1=O (centres undefined),i
COc1ccc(Cl)cc1NC(=S)NCCSc1ccc(C)cc1,13µM*
Cc1nc(NC(=O)c2ccco2)sc1C(=O)O,i
CCOc1ccc(NC(=O)Cn2c(=O)n(CC(=O)NCCc3ccccc3)c(=O)c3sccc32)cc1,i
